Screen size: about 360,000 compounds; about 2,600 (0.72%) were called active.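 How the source made its calls: active means inhibition above its plate's cutoff, the mean inhibition of sample wells plus 3 SD (cut at about 27% in these data); inactive means the rest.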 The entries come from a sample that favours actives as a whole.

Chain of Muscarinic acetylcholine receptor M4 (Homo sapiens) (P08173 whole entry, looked up): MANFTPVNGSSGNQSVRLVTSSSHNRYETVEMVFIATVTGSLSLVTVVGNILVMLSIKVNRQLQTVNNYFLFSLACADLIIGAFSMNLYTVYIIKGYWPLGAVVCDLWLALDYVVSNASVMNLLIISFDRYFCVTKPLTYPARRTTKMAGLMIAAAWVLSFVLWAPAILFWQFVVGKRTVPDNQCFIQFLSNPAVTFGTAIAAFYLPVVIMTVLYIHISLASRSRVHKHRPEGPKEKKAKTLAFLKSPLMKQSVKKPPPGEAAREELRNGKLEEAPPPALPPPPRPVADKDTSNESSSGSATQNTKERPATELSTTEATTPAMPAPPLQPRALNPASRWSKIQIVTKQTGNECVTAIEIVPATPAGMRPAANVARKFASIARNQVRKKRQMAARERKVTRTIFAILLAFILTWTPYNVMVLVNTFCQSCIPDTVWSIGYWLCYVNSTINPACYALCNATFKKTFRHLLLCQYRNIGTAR

The experiment concerns the target Muscarinic acetylcholine receptor M4 (Homo sapiens) (UniProt P08173). In words: human M4 muscarinic receptor antagonists, primary screen, CHO cells, Fluo-8 calcium fluorescence (AID 624125).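 Further: 0% = acetylcholine EC80 with DMSO and 100% = DMSO without agonist.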 As to conditions: CHO-hM4 cells, ACh EC80, Fluo-8 calcium fluorescence; at 3 µM; stronger effect = higher value.
For the molecule `Cc1cccc(NS(=O)(=O)c2ccc(C)c(C(=O)NCc3cccnc3)c2)c1`, the inhibition was -6.05% (inactive).

Turning to `CCOC(=O)N1CCN(C(=O)c2cn(C)c3ccc(S(=O)(=O)N4CCCC4)cc3c2=O)CC1`, the inhibition was 58.7% (active).

Take `CCOc1ccc(S(=O)(=O)Nc2ccc(C(=O)NCCCN3CCCC3=O)cc2)cc1`: the inhibition was -0.83% (inactive).

`O=C(CN1CCN(Cc2ccccc2)CC1)NC(c1ccccc1)c1ccccc1`: the inhibition is 44.7% (active).

As for `COc1ccc(C(=O)N2CCCCC2c2cc(C(=O)Nc3ccccc3)no2)cc1` (stereo unspecified), the inhibition is -6.76% (inactive).

For the molecule `COc1cc(OC)c2ccc(=O)oc2c1C(CCN1CCN(c2ccccc2)CC1)c1ccc2c(c1)OCO2` (stereo unspecified), the inhibition is 4.01% (inactive).

Take `CC(C)N1CCC(N2CCN(Cc3cccnc3)CC2CCO)CC1` (stereo unspecified): the inhibition is -8.19% (inactive).

As to `Cc1sc2nc(CSCC(=O)Nc3c(Cl)cccc3Cl)[nH]c(=O)c2c1C`, the inhibition was -1.67% (inactive).

Consider `Cc1ccc2cc(C#N)c(NCCNC(=S)NCCCN3CCOCC3)nc2c1`, for which the inhibition was -4.3% (inactive).

As to `COc1ccccc1C1SCCN1C(=O)c1ccc([N+](=O)[O-])cc1` (stereo unspecified), the inhibition is 57% (active).

For the molecule `O=[N+]([O-])/C=C/c1ccc2c(ccn2Cc2ccccc2)c1`, the inhibition was 51% (active).

In the case of `Cc1cc(=O)[nH]c(N/N=C/c2ccc3c(c2)OCCO3)n1`, the inhibition is 29.5% (active).

Regarding `Clc1ccc(-c2nnc(-c3ccccc3)nc2N2CCSCC2)cc1`, the inhibition is -4.43% (inactive).

For `O=C(c1cc(COc2c(F)cccc2F)on1)N1CCSCC1`, the inhibition was 8.34% (inactive).

Consider `COc1ccccc1C(=O)NC(=O)COC(=O)c1ccco1`, for which the inhibition was -3.72% (inactive).

With `O=C(N/N=C/c1sc(N2CCCCC2)nc1-c1cccs1)c1cccnc1`, the inhibition was -11.5% (inactive).

As to `CCOC(=O)CCCCCC(=O)Nc1ccc2c(c1)CC(=O)N([C@@H](C)CO)C[C@H](C)[C@@H](CN(C)Cc1ccccc1)O2`, the inhibition is -3.74% (inactive).

With `COc1ccc(C)cc1NC(=O)C(OC(=O)c1cccc(S(=O)(=O)N(C)c2ccccc2)c1)c1ccccc1` (stereo unspecified), the inhibition was 5.12% (inactive).

Take `OC(C#CCN1CCOCC1)(c1ccccc1)C1CCCCC1` (stereo unspecified): the inhibition is 10.4% (inactive).

For `O=C(CSCc1c(F)cccc1Cl)NCC1CCCO1` (stereo unspecified), the inhibition was -3.01% (inactive).

For `COc1cc(/C=C2\SC(=O)NC2=O)ccc1OCc1ccc(Cl)nc1`, the inhibition is -5.37% (inactive).

Regarding `CC1(C)Cc2c(sc3nc4n(c(=N)c23)CCCCC4)CO1`, the inhibition is 3.83% (inactive).

With `CCOCCCN1C(=O)CN(C2CCCCC2)C(=O)C1c1ccc(OCC)c(OC)c1` (stereo unspecified), the inhibition was 5.54% (inactive).

`Cc1ccc(C(=O)N2CCCc3ccccc32)c(Cl)c1`: the inhibition was -5.91% (inactive).

Take `Cc1c(Cl)cccc1NC(=O)CSc1ccc(-c2cccnc2)nn1`: the inhibition is 4.65% (inactive).

`CC(C)c1cc(C(=O)N/N=C/c2ccoc2)c(O)c(C(C)C)c1`: the inhibition is 5.01% (inactive).

With `Cc1ccc(NS(=O)(=O)c2cc3c(cc2C)NC(=O)CO3)cc1`, the inhibition is 2.56% (inactive).

`COc1cc(CN2CCCC(C(=O)c3ccc(SC)cc3)C2)cc(Cl)c1O` (stereo unspecified): the inhibition is -23.2% (inactive).

As for `Cc1n[nH]c(=O)c2c(NC(=O)CSc3cc(Cl)ccc3Cl)oc(C)c12`, the inhibition is -3.66% (inactive).

As for `COc1cccc(/C=C/C(=O)OCC(=O)N2CCCc3ccccc32)c1`, the inhibition is -7.08% (inactive).

On to `CCOc1cc(CNCc2ccccn2)ccc1OCC(=O)NC(C)(C)C`, for which the inhibition was 1% (inactive).

Turning to `COc1ccccc1NC(=O)COC(=O)Cc1ccc(S(=O)(=O)N2CCCCC2)s1`, the inhibition is -3.41% (inactive).

As for `CN1CCC[C@@H]1CCO[C@](C)(c1ccccc1)c1ccc(Cl)cc1`, the inhibition was 97.7% (active).

Consider `Cc1ccc(C)c(N2CCN(C(=O)CCc3nc(-c4cccc(C(F)(F)F)c4)no3)CC2)c1`, for which the inhibition is -9.53% (inactive).

Turning to `CC(C)Nc1nnc(SC(C)C(=O)N(C)C2CCCCC2)s1` (stereo unspecified), the inhibition was 3.18% (inactive).

On to `CCCNC(=O)C[C@@H]1CC[C@@H]2[C@H](COC[C@H](O)CN2C(=O)c2cc(Cl)cc(Cl)c2)O1`, for which the inhibition is 2.23% (inactive).

`O=C1c2ccccc2C(=O)N1CCC(c1ccccc1)c1ccco1` (stereo unspecified): the inhibition was 35.6% (active).

Consider `CC1(C)Cc2cccc(OCC(=O)N3CCN(c4ccc([N+](=O)[O-])cc4)CC3)c2O1`, for which the inhibition was -2.84% (inactive).

Turning to `c1ccc2c(c1)OC1OC2Oc2ccccc21`, the inhibition was -7.83% (inactive).

For the molecule `Cc1onc(-c2ccccc2)c1-c1nnc(COC(=O)c2ccc(N(C)C)cc2)o1`, the inhibition is 62.4% (active).

As for `CN1CCN(S(=O)(=O)c2cccc(C(=O)N3CCc4ccccc43)c2)CC1`, the inhibition was 3.72% (inactive).

Take `Cc1cccc2c1-c1sc(C(=O)NCCCN3CCc4ccccc4C3)cc1CO2`: the inhibition is 45.9% (active).

As for `COc1cccc(CNn2cn[nH]c2=S)c1OCc1ccccc1`, the inhibition was -1.76% (inactive).

In the case of `CN(C)c1ccc(CNC23CN4CN(CN(C4)C2)C3)cc1`, the inhibition is 3.33% (inactive).

As for `O=C(CSc1ccc(-c2ccccn2)nn1)Nc1ccccc1`, the inhibition was 5.15% (inactive).

Take `CCc1ccc(NC2Nc3cc(C)nn3S2)cc1` (stereo unspecified): the inhibition is 4.8% (inactive).

For the molecule `C[N+]1(CC(O)COc2ccccc2)CCN(C(=O)c2ccc([N+](=O)[O-])cc2)CC1` (stereo unspecified), the inhibition is -5.14% (inactive).

In the case of `COc1ccc(C(c2nnnn2Cc2cccs2)N2CCN(c3ccccc3)CC2)cc1OC` (stereo unspecified), the inhibition is -1.13% (inactive).

`O=C(Nn1cnc2ccccc2c1=O)c1ccc(F)cc1Cl`: the inhibition was 0.01% (inactive).

For the molecule `CSc1ccc(S(=O)(=O)N2CCC(C(=O)NCc3ccncc3)CC2)cc1`, the inhibition was -10.4% (inactive).

On to `CCNC(=O)C1(C)CCN(Cc2ccc(C(=O)OCC)o2)C1` (stereo unspecified), for which the inhibition is 3.23% (inactive).

`COC(=O)c1ccc2nc(-c3cccc(Br)c3)c(Cc3ccc(OC)cc3C)n2c1`: the inhibition was 1.2% (inactive).

For the molecule `Cc1cccc(NC(=O)c2nc[nH]c2C(=O)NCC(=O)OCc2ccccc2)c1`, the inhibition was 29.3% (active).

For `CCc1nc2c(OCCOc3ccc(F)cc3)cccn2c1N(C)C(=O)c1ccccc1F`, the inhibition was 1.61% (inactive).

For the molecule `O=C(Nc1c2c(nn1-c1ccc(F)cc1)CS(=O)C2)C12CC3CC(CC(C3)C1)C2` (stereo unspecified), the inhibition is -0.1% (inactive).

As for `CC(=O)N1CCc2c(sc(NC(=O)CCS(=O)(=O)c3ccc(C)cc3)c2C(N)=O)C1`, the inhibition is -0.18% (inactive).

For the molecule `O=C(O)C(c1cccs1)C1(O)CCCCC1` (stereo unspecified), the inhibition was 5.22% (inactive).

Turning to `Cc1ccc(S(=O)(=O)NC[C@H]2O[C@@H](n3cnc4c(N)ncnc43)[C@H](O)[C@@H]2O)s1`, the inhibition was -5.46% (inactive).

On to `Cc1cccc(C)c1NC(=O)C(c1cccc2ccccc12)n1c(=O)c(-c2ccco2)nc2ccccc21` (stereo unspecified), for which the inhibition is -2.98% (inactive).

Take `O=S1(=O)CCN(Cc2ccccc2)CC1`: the inhibition was -1.75% (inactive).

In the case of `C=CC[C@@H](CC(=O)N[C@@H](CO)Cc1ccccc1)C(=O)NCCOC(=O)[C@@H](CC=C)CC(=O)OC(C)(C)C`, the inhibition was -5.01% (inactive).

As to `CCOC(=O)c1nnn(-c2nonc2-n2cccc2)c1CN1CCC(C(=O)OCC)CC1`, the inhibition was 0.5% (inactive).

Take `O=C(c1ccccn1)c1ncc(C(F)(F)F)cc1Cl`: the inhibition is 9.21% (inactive).

For `COCCn1c(C)cc(C(=O)CN2c3cccc4cccc(c34)S2(=O)=O)c1C`, the inhibition was -7.15% (inactive).

On to `Cc1cc(C)c(S(=O)(=O)c2cc(F)ccc2C)c(=O)[nH]1`, for which the inhibition was 1.71% (inactive).

For `Cc1ccc(CNC(=O)Cn2cnc(S(=O)(=O)N3CCCCC3)c2)o1`, the inhibition was -2.52% (inactive).

As to `CN1CCN(C(=O)N2c3ccccc3CCc3ccccc32)CC1`, the inhibition is 51% (active).

For the molecule `CCc1nc2c(OCc3ccc(C(F)(F)F)cc3)cccn2c1N(C)C(=O)CC(C)C`, the inhibition was 3.96% (inactive).

Regarding `CCOC(=O)C1=CN(Cc2ccc(Br)cc2)S(=O)(=O)NC1C` (stereo unspecified), the inhibition was -12.5% (inactive).

On to `O=C(Nc1ccc(Cl)c(C(F)(F)F)c1)C1Cc2c(-c3ccccc3Oc3ccccc3)ccnc2O1` (stereo unspecified), for which the inhibition was 6.27% (inactive).

`CN(CCc1ccccn1)C(=O)CCC1CCCN(Cc2ccccc2OC(F)F)C1` (stereo unspecified): the inhibition is 31.4% (active).

For the molecule `Cn1c(CC(=O)Nc2ccc(F)cc2)nnc1SCC(=O)NC1CCCCC1`, the inhibition is -3.82% (inactive).

`COc1cccc(CC(=NO)c2cccc(OC)c2)c1`: the inhibition was -5.79% (inactive).

On to `COc1ccccc1S(=O)(=O)NCc1ccc(C(=O)N(C)Cc2ccc(F)cc2)cc1`, for which the inhibition is 0.25% (inactive).

For `CC1CCCN(c2ccc(C(=O)NCCc3ccccc3)cn2)C1` (stereo unspecified), the inhibition was -4.49% (inactive).

Turning to `O=C(CN1CCCCCC1)N1c2ccccc2Sc2ccc(C(F)(F)F)cc21`, the inhibition is 98% (active).

`CC(=O)OC(COc1ccc(F)cc1)Cn1cnc2ccccc21` (stereo unspecified): the inhibition is 11.2% (inactive).

Regarding `CCc1cc(C(=O)OC)c(NC(=O)CC2Sc3ccc(C(F)(F)F)cc3NC2=O)s1` (stereo unspecified), the inhibition is 0.19% (inactive).

With `COc1cc2c3c(c1)/C(=C1/SC(=S)NC1=O)C(=O)N3C(C)(C)C=C2C`, the inhibition is 9.66% (inactive).

Consider `COc1ccc(OCC(=O)Nc2cc(C)c(Cl)cc2OC)c([N+](=O)[O-])c1`, for which the inhibition was -4.9% (inactive).

Turning to `CC(C)c1ccc(-c2noc(C3CCCN(S(C)(=O)=O)C3)n2)cc1` (stereo unspecified), the inhibition was -17.6% (inactive).

Turning to `CN(C)c1ccc(CSc2ccccc2)cc1`, the inhibition is -16.2% (inactive).

For the molecule `CC1=NN(c2cccc(Cl)c2)C(=O)C12CC(C)=C(C)CS2` (stereo unspecified), the inhibition was -0.34% (inactive).

Consider `CC12CCCCC1=CC(=O)CC2` (stereo unspecified), for which the inhibition was 2.52% (inactive).

Consider `O=[N+]([O-])c1ccc(CN2CC(N3CC=CC3)CS2(=O)=O)cc1` (stereo unspecified), for which the inhibition was -1.16% (inactive).

With `c1ccc2c(C[n+]3csc4ccccc43)cccc2c1`, the inhibition is 30.1% (active).

As for `COc1cccc2sc3cc(NCC[C@@H]4CCCN4C)ccc3c(=O)c12`, the inhibition was -7.94% (inactive).

For `Cc1nc2sc(C(=O)c3ccccc3)c(N)c2c2c1CCCC2`, the inhibition is 29.8% (active).

On to `Cc1ccc(C(=O)NCC(=O)OCc2nnc(-c3ccccc3)o2)cc1`, for which the inhibition was 8.37% (inactive).

`N=c1c2c3c(sc2nc2n1CCCCC2)CCCC3`: the inhibition was 46.3% (active).

Consider `CN(CC(=O)Nc1ccc(S(=O)(=O)N2CCCC2)cc1)Cc1ccc(Cl)c(Cl)c1`, for which the inhibition is 4.23% (inactive).

One may read the inhibition as the relative decrease from the control value, in per cent.

The record behind these values is PubChem BioAssay AID624125 (The Scripps Research Institute Molecular Screening Center, 2012).
